Assay outcomes: PubChem, National Center for Advancing Translational Sciences (NCATS)
LDHA inh – LDHA (human) enzyme inhibition. purified LDHA, NADH/diaphorase-resazurin fluorescence; stronger effect = lower value. hit rate 0.15% among 480,000. P00338. activity change, % (values are at about 110 or 230 µM); in the data active = activity change below about -30%; inconclusive = mostly about -25% to -30%
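Human LDH5 at 2 nM final in Tris HCl pH 7.4 with 0.06 mM NADH and 0.2 mM pyruvate, reacted 5 minutes at room temperature. Remaining NADH coupled via diaphorase/resazurin; resorufin fluorescence read at 0 and 20 minutes, normalized to enzyme-free and DMSO wells.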
RORgamma inh – ROR gamma (mouse) transcription inhibition | hit rate 5.4% among 310,000 | Potency, µM (series often up to 53.6 µM), actives largely listed as inhibitors | Drosophila S2 Gal4-RORgamma UAS-luciferase reporter, 20 h | P51450; also: nearly all actives have a fitted effect of over 60% in size
Target sequence (P51450 whole entry, looked up, the tested form may be a part): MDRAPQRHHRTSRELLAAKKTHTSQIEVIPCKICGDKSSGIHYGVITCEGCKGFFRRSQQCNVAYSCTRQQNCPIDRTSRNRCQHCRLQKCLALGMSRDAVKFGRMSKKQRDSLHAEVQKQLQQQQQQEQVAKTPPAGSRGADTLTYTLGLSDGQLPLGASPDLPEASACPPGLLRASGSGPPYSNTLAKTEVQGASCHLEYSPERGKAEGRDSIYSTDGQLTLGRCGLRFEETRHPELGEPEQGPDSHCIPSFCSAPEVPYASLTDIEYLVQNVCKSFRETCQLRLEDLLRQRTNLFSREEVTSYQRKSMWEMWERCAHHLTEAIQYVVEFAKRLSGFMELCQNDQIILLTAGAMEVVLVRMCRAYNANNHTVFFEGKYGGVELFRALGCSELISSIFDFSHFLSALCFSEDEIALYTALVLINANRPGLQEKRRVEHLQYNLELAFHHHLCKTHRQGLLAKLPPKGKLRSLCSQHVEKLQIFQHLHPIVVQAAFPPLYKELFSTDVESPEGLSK
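Using a luciferase readout, inhibitors were identified by reduced reporter activity in Drosophila cells coexpressing a copper-inducible Gal4–ROR gamma fusion and UAS-driven Photinus luciferase, incubated 20 hr after 700 uM copper sulfate.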
VP16 counter – Gal4-VP16 reporter inhibition counter-screen; hit rate 3.5% among 310,000; Potency, µM (series often up to 53.6 µM), hits mostly inhibitors; Drosophila S2 Gal4-VP16 UAS-luciferase, luminescence, 20 h; AID 2546;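 also: Gal4-VP16 expression switched on by copper sulfate through the metallothionein promoter; nearly all actives have a fitted effect of over 50% in size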
IL1B secr inh – inhibitors of inflammasome signaling (IL-1 beta secretion); THP-1 LPS/ATP IL-1B secretion, AlphaLISA, 16 h; stronger effect = lower value; AID 743279; hit rate 4.7% among 360,000; activity change, % at 57.5 µM; in the data active = activity change below about -50%; inconclusive = mostly about -30% to -49%
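THP-1 cells pretreated 1 hr with compounds (up to 57.5 uM final), then stimulated with LPS (250 ng/mL final) plus ATP (1.25 mM final); secreted IL-1B measured by AlphaLISA after 16 hr, decreased signal indicating inhibition.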
DT40 TDP1 no CPT – qHTS for Inhibitors of human tyrosyl-DNA phosphodiesterase 1 (TDP1): qHTS in cells in absence of CPT; DT40 Tdp1-/- hTDP1 cells, no CPT, ATP luminescence, 48 h; AID 686978, 2013; hit rate 15% among 420,000; Potency, µM (titrated, usually from 46.2 µM), hits mostly inhibitors; also: nearly all actives have a fitted effect of over 55% in size
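Chicken DT40 Tdp1-/- cells complemented with human TDP1, screened without camptothecin (DMSO vehicle only), 400 cells/well. Compounds pin-transferred, cells incubated at 37 °C for at least 48 hr. Growth read as ATP-dependent luminescence (CellTiter-Glo, 30 min at RT).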
TDP1 cell CPT – growth inhibition of DT40 Tdp1-/-;hTDP1 cells with camptothecin (screen for TDP1 inhibitors); chicken DT40 Tdp1-/-;hTDP1 cells + 20 nM CPT, ATP luminescence, 48 h; Potency, µM (top dose mostly 46.2 µM), usual class: inhibitors; hit rate 12% among 420,000; AID 686979; also: nearly all actives have a fitted effect of over 55% in size
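Cell growth measured by CellTiter-Glo luminescence after a minimum 48 h, 37 C compound exposure with 20 nM CPT in Tdp1-knockout DT40 cells stably expressing hTDP1, seeded 400/well; qHTS titration format.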
A number is an active result; - = inactive; ? = inconclusive; . = no result shown; [ ] = remark or other dose. Most compounds without a hit are left out; they make up all but 18% or so of the library. Unless noted, calls follow the shape of the dose curve; as a rule, active = well fitted curve in the direction sought with a large enough effect; inconclusive = small, poorly fitted or top-dose-only effect, or another doubt; inactive = no such curve, though single readings can be large; an effect the other way counts as inactive or inconclusive.

SMILES | LDHA inh | RORgamma inh | VP16 counter | IL1B secr inh | DT40 TDP1 no CPT | TDP1 cell CPT
CCCCCCN=C1CC(C)(C)CC(=O)/C1=C(/O)CCC | - | - | - | ? | 16.4µM | ?
CC(C)N(C(=O)CSc1nn2c(=O)c(C(C)(C)C)nnc2s1)c1ccccc1 | - | - | - | -50 | ? | 21µM
FC(F)(F)c1ccccc1-c1nc(NC2CCNCC2)c2ccccc2n1 | . | - | - | . | ? | 15µM
O=C(OCC(=O)N1CCOCC1)C1=NN(c2ccccc2)C(=O)CC1 | - | . | . | . | . | .
O=C(c1ccc(C(F)(F)F)cc1)N1CCC(=O)N(C(COCc2ccc(C(F)(F)F)cc2)Cc2ccccc2)CC1 (stereo unspecified) | - | - | - | -82 | 18µM | ?
Cc1nc(NC(=O)c2cc3c(C)nn(-c4ccccc4)c3s2)sc1C(=O)Nc1ccccc1 | - | - | - | - | 21µM | ?
COc1ccc(/C=N/NC(=O)c2cccc(NC(=O)c3ccccc3Cl)c2)cc1 | - | - | - | - | 4.6µM | 3.7µM
COc1ccccc1C(=O)Nc1cc2c(cc1N1CCCC1)n(C)c(=O)c(=O)n2C | - | . | . | . | ? | -
COc1ccc2oc(=O)c(S(=O)(=O)c3cccc(Cl)c3)cc2c1 | - | . | . | . | . | .
C=CCN(c1ccccc1OC)S(=O)(=O)c1cccc(C(=O)NCc2cccs2)c1 | - | . | . | - | 18.4µM | 14.6µM
COc1ccc2[nH]c(=O)c(CNc3ccccc3C)cc2c1 | - | ? | - | - | 23µM | 9.2µM
CC1CCCN(S(=O)(=O)c2ccc(NC(=O)Cn3nnc(-c4ccccc4F)n3)cc2)C1 (stereo unspecified) | - | - | - | - | 23µM | ?
CC(C)(C)C(=O)NC(=S)NCCc1ccccc1 | - | 8.9µM | ? | ? | - | -
COc1cc(OC)c(/C=C(\C#N)C(=O)O)cc1Br | - | . | . | . | . | .
Clc1ccccc1N/N=C/c1cccc(/C=N/Nc2ccccc2Cl)c1 | - | . | . | . | . | .
C=C(Br)COC(c1ccco1)[C@H](Cc1ccccc1)NC(=O)OC(C)(C)C (stereo partly specified) | . | . | . | . | 11µM | ?
Cc1ccc(-c2noc(CSc3nnc(CCc4ccccc4)n3-c3ccccc3)n2)cc1 | - | - | - | - | 16µM | 16µM
CCOC(=O)c1ccc(NC(=O)CSc2ncnc3c(-c4ccc(OC)cc4)c[nH]c23)cc1 | - | . | . | . | . | .
Cc1ccc(-c2c(C)cc3oc(=O)cc(-c4ccccc4)c3c2C)cc1 | - | - | - | - | 23µM | ?
COc1ccccc1Cn1c(=S)[nH]c2cc(C(=O)N3CCN(c4ccccc4OC)CC3)ccc2c1=O | - | ? | - | - | - | ?
Cc1nnc(NC(=O)CSc2nccn2Cc2ccc(F)cc2)s1 | - | - | - | - | ? | ?
O=C(Nc1ccc(F)c(F)c1)c1cc(S(=O)(=O)NC2CCCC2)ccc1F | - | . | . | . | 23µM | ?
CN(Cc1ccccc1)c1nc(-c2ccc([N+](=O)[O-])cc2)nc2ccccc12 | - | - | - | - | ? | 18µM
Cc1ccccc1C(=O)N1CCN(c2ccc(NC(=S)NC(=O)c3ccco3)cc2)CC1 | - | 16µM | ? | ? | 26µM | 23µM
CC(C)c1cc(N2CCN(CCO)CC2)n2c(nc3ccccc32)c1C#N | - | . | . | . | . | .
Cc1cccc(-c2nc(S(=O)(=O)c3ccc(F)cc3)c(N3CCN(c4ccccc4)CC3)o2)c1 | - | . | . | . | ? | ?
Cc1sc(-c2ccccc2)nc1-c1ccccc1 | - | . | . | . | . | .
COc1cccc(C2=C(C(C)=O)Sc3nnc(-c4ccccc4)n3N2C(C)=O)c1 | - | . | . | . | . | .
C/C(=N\Nc1nc(-c2cc(C)ccc2C)cs1)c1cc2ccccc2oc1=O | - | ? | - | - | - | -
COc1ccccc1NC(=O)c1c(NCc2sccc2C)sc2c1CCCCC2 | - | . | . | . | ? | ?
